The values that follow come from PubChem BioAssay (NCI).

“And” between values parts separate entries of the source, which are not always exact repeats. Equal values may be shown once. The panel holds about 83,000 compounds, 20% with a hit somewhere; the sample as a whole holds those more often.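 The test compound was applied at a single concentration to cells in 96-well plates for 48 hours, and percent growth was recorded.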 The source made the active and inactive calls. The calls were made as follows: active = growth percent below 10; inactive = the rest.

The test system of this experiment is MCF7 breast. The experiment in a line: NCI-60 one-dose screen, 48 h (100 = growth as untreated, 0 = no growth, -100 = all killed). As to conditions: 10 µM unless noted.
Turning to `CC1(C=O)CCC23COC4(CCC5C6(C)CCC(OC7OCC(OC8OC(CO)C(O)C(OC9OC(CO)C(O)C(O)C9O)C8OC8OCC(O)C(O)C8O)C(O)C7OC7OC(CO)C(O)C(O)C7O)C(C)(C)C6CCC5(C)C4(C)CC2O)C3C1` (configuration not stated), the growth is -68.6% [100 µM] (active) and -39.6% [100 µM] (active).

`S=C1NC2=C(COc3ccccc32)C(c2ccc(Cl)cc2)N1` (configuration not stated): the growth was -4.81% [100 µM] (active) and -100% [100 µM] (active).

Take `CCCCCCCCC(=O)OCCCC(CCC(CCC1CCCO1)OC(=O)CCCCCCCC)OC(=O)CCCCCCCC` (configuration not stated): the growth was 100% (inactive).

Take `C=C1C(=O)OC2CC1C(OC(=O)/C=C/c1ccccc1)C/C(C)=C/CC/C(C)=C/CCC2(C)O` (configuration not stated): the growth is -76% [100 µM] (active) and -30% [100 µM] (active).

Regarding `Cc1ccc(NC(=S)C#N)cc1Cl`, the growth was -25.7% [100 µM] (active) and -100% [100 µM] (active).

As to `O=C(O)CCCOc1cc(-c2ccccc2F)nc2cc3c(cc12)OCO3`, the growth was 9.31% [100 µM] (active) and -50% [100 µM] (active).

For `C=C1C(=O)OC2CC3(C)CCCC(C)C3=CC12` (configuration not stated), the growth is -91.8% [100 µM] (active) and -84.5% [100 µM] (active).

`COc1c(/C=C/C=O)cc2c(c1OC)OCO2`: the growth is -30% [100 µM] (active) and -83.3% [100 µM] (active).

As to `C=c1c2ccccc2oc2nc3[nH]c(N)c(C#N)c(N)c3c(=N)c12`, the growth was 25.6% [100 µM] (inactive) and 0.562% [100 µM] (active).

`CC1OC(OC2C(OC3CCC4(C)C(CCC5(C)C4CC=C4C6CC(C)(C)CCC6(C(=O)O)CCC45C)C3(C)CO)OCC(O)C2O)C(O)C(O)C1O` (configuration not stated): the growth was -88% [100 µM] (active) and -90.5% [100 µM] (active).

As to `CN1CCc2cc3c(c4c2C1C(O)c1ccccc1-4)OCO3` (configuration not stated), the growth was -24.6% [100 µM] (active) and -58.3% [100 µM] (active).

For `CC1=C(C2=C(C)C(=O)C(=O)c3cc(C)ccc32)c2ccc(C)cc2C(=O)C1=O`, the growth was -55.4% [100 µM] (active) and -100% [100 µM] (active).

For `On1c(-c2ccccc2)nc2ccccc2c1=S`, the growth is 6.65% [100 µM] (active) and -68.9% [100 µM] (active).

As for `C=CCO/N=C/c1cc(NC(=S)c2ccoc2C)ccc1Cl`, the growth is -83.2% [100 µM] (active) and -45% [100 µM] (active).

`COc1ccc2c(c1)C(OC)C1c3c(cc4c(c3-2)OCO4)CCN1C` (configuration not stated): the growth was -76.9% [100 µM] (active) and -70% [100 µM] (active).

Regarding `CCOC(=O)C1C(C(C)C)C2(C#N)C(=N)OC1(C)C2(C#N)C#N` (configuration not stated), the growth is 2.36% [100 µM] (active) and -41% [100 µM] (active).

Take `COc1ccc(Nc2nc3ccc(C(F)(F)F)cc3nc2C(=O)O)cc1`: the growth was -31.5% [100 µM] (active) and -100% [100 µM] (active).

For the compound `CCOc1cc2c(cc1O)/C(=N\OC)C[C@@H]1[C@@H]2CC[C@]2(C)[C@@H](O)CC[C@@H]12`, the growth was 0.562% [100 µM] (active) and -100% [100 µM] (active).

For the compound `O=C(CCc1ccccc1)ON1C(=S)NC(c2ccccc2)(c2ccccc2)C1=S`, the growth is -45.8% [100 µM] (active) and 5.76% [100 µM] (active).

For the compound `COC(=O)[C@]1(C)CCC[C@@]2(C)[C@@H]3C[C@@H]4[C@H]5C[C@@]3(CC[C@@H]21)C[C@@]45C`, the growth is -81% [100 µM] (active) and -80% [100 µM] (active).

As for `C=C1C(=O)C2=CC1CCC(=O)C1(C)CCC(OC(C)=O)C(C)(C)C1CC2O` (configuration not stated), the growth was -80.9% [100 µM] (active) and -63.1% [100 µM] (active).

For `COc1ccc2c(c1)C(N)=C(c1ccccc1)C2=O`, the growth was 57.4% [100 µM] (inactive) and 16.6% [100 µM] (inactive).

Regarding `CCOc1ccc(NC(=O)/C(=N\N)C(C(=O)OC)c2nc3ccc(Cl)cc3[nH]c2=O)cc1` (configuration not stated), the growth was 73% [100 µM] (inactive) and 60.5% [100 µM] (inactive).

Regarding `CC1=CC[C@@H]2[C@@H](CC[C@@]2(C)O)C(C)(C)[C@H]1CC[C@@H]1[C@@]2(C)CC[C@@H](O)C(C)(C)O[C@@H]2CC[C@]1(C)O`, the growth was -12.8% [100 µM] (active) and -70.8% [100 µM] (active).

Regarding `Cc1ccc(/C=N/Nc2cc(C)c3cccc(C)c3n2)s1`, the growth was -73.1% [100 µM] (active) and -100% [100 µM] (active).

With `C=C(C)C1CC2(C)C(C)CC(O)CC2C(OC(=O)C=C(C)C)C1O` (configuration not stated), the growth is 5.38% [100 µM] (active) and 25.4% [100 µM] (inactive).

Regarding `N=C1C(=N)c2ccccc2-c2ccccc21`, the growth was 30.7% [100 µM] (inactive) and 0.817% [100 µM] (active).

`Cn1c(COC(=O)NC2CCCCC2)c(COC(=O)NC2CCCCC2)c2ccc3cc(Cl)c(Cl)cc3c21`: the growth was -78.6% [100 µM] (active).

On to `Cc1c2c(c(C)c3c[n+](C)ccc13)Oc1ccccc1O2`, for which the growth is -33.4% [100 µM] (active) and -100% [100 µM] (active).

In the case of `COc1ccc2nc3c4c(nccc4c2c1)-c1ncccc1C3=O`, the growth was -82% [50 µM] (active) and -100% [50 µM] (active).

For `CCOC(=O)COc1cc(-c2ccccc2F)nc2cc3c(cc12)OCO3`, the growth was 42.6% [100 µM] (inactive) and 19.5% [100 µM] (inactive).

On to `O=Cc1ccc(-c2ccc(-c3ccc(CO)s3)o2)s1`, for which the growth was -23.2% [100 µM] (active) and -100% [100 µM] (active).

Regarding `CC1(C)CCC2(C(=O)O)C(O)CC3(C)C(=CCC4C5(C)CCC(OC6OCC(O)C(O)C6OC6OCC(O)C(O)C6OC6OCC(O)C(OC7OC(CO)C(O)C(O)C7O)C6O)C(C)(C)C5CCC43C)C2C1` (configuration not stated), the growth is 76.4% [100 µM] (inactive) and 25.5% [100 µM] (inactive).

With `COc1ccc(OC)c(Cc2cnc3nc(N)nc(N)c3c2C)c1`, the growth is 3.33% [100 µM] (active) and -100% [100 µM] (active).

For the compound `CC1=C(Cl)C[C@@H](/C(C)=C\Cl)O[C@@]1(O)C(Br)Br`, the growth was 19.3% [100 µM] (inactive) and -76.7% [100 µM] (active).

In the case of `Fc1cccc(F)c1C1SCc2nc3cc4ccccc4cc3n21` (configuration not stated), the growth was -28.9% [100 µM] (active) and -2.13% [100 µM] (active).

For the compound `CC(C)(C)N/N=C(/Cc1nc2c3c(ccc2[nH]c1=O)C(=O)c1ccccc1C3=O)C(=O)NC1=C(Cl)C(=O)c2ccccc2C1=O`, the growth was 6.76% [100 µM] (active) and -75.9% [100 µM] (active).
